Assay results as given in PubChem BioAssay (NCATS).
Values joined by “and” are separate entries in the source; they are usually repeats but may differ in a detail not shown here. Equal entries are not always repeated. Records with an inconclusive call do not appear. Active and inactive are the calls of the source. Unless noted, the call rests on the fitted dose curve; in most records, active means well fitted curve in either direction with a large enough effect (not every such curve was filed as active); inconclusive means small, poorly fitted or top-dose-only effect, or another doubt; inactive means flat fitted curve, though single readings scatter.

Key:
[1] = AP1 Signaling Pathway (AID 357)
Procedure, shortened: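 AP-1-bla ME-180 cells with beta-lactamase reporter under AP-1 response element, stimulated with EC50 EGF; compounds titrated, 5 hours at 37 degrees Celsius. CCF4 read at 460/530 nm ratio; positive and negative modulators judged by AC50.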

[2] = target: Cytochrome P450 1A2 (Homo sapiens) (UniProt P05177); test: p450-cyp1a2 (AID 410; calls by dose curve)
Sequence of Cytochrome P450 1A2 (Homo sapiens) (P05177 whole entry, looked up): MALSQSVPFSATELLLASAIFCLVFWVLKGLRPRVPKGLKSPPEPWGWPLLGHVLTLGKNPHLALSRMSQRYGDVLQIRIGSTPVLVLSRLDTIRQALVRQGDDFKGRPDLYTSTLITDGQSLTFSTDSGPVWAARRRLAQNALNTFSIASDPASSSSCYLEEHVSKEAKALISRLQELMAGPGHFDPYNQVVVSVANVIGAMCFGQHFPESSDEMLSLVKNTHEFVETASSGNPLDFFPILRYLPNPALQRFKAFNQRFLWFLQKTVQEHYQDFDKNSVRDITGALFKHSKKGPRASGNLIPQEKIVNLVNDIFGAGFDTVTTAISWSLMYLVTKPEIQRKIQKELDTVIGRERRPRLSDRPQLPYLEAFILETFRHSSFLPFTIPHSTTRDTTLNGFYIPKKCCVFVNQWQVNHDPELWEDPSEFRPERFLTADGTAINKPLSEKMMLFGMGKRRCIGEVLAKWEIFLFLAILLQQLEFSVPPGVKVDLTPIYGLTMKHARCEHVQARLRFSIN
Procedure, shortened: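 Read-out is luminescence from luciferin produced by CYP1A2 demethylation of Luciferin-ME (100uM, at Km). Detection reagent stopped the 60 min NADPH-dependent reaction; signals were normalized to 57 uM furafylline.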

[3] = NFAT Signaling Pathway (AID 444);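 further: carbachol stimulus at about its EC50 of 1 µM final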
Procedure, shortened: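 Jurkat cells with NFAT-driven β-lactamase reporter and co-expressed M1 receptor, stimulated with carbachol (final 1 uM, ~EC50), compound titration, 5 h at 37 °C. CCF4 loaded 1 h at RT; 460/530 nm ratio gave %activity and AC50.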

[4] = Stat Signaling Pathway (AID 446);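 further: ME-180 cervical cancer cells given 40 pM IL-6 alongside compound; SIE-controlled beta-lactamase reporter measured as 460/530 nm FRET emission ratio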
Procedure, shortened: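 Normalization used AC90 stimulation (300 pM IL-6) and AC90 inhibition (125 nM pan-JAK inhibitor at 40 pM IL-6). The underlying signal is SIE-driven beta-lactamase in ME-180 cells after 5 h IL-6 exposure with compound.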

[5] = target: Glucocorticoid receptor (Homo sapiens) (UniProt P04150); test: GR-GFP Redistribution (AID 450;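 active means compounds whose dose series gives a full or clear partial fitted curve of increased nuclear translocation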; further: potency means the concentration at half of the fitted maximal effect); conditions: U2OS GR-GFP nuclear translocation, laser cytometry, 2 h
Sequence of Glucocorticoid receptor (Homo sapiens) (P04150 whole entry, looked up, the tested form may be a part): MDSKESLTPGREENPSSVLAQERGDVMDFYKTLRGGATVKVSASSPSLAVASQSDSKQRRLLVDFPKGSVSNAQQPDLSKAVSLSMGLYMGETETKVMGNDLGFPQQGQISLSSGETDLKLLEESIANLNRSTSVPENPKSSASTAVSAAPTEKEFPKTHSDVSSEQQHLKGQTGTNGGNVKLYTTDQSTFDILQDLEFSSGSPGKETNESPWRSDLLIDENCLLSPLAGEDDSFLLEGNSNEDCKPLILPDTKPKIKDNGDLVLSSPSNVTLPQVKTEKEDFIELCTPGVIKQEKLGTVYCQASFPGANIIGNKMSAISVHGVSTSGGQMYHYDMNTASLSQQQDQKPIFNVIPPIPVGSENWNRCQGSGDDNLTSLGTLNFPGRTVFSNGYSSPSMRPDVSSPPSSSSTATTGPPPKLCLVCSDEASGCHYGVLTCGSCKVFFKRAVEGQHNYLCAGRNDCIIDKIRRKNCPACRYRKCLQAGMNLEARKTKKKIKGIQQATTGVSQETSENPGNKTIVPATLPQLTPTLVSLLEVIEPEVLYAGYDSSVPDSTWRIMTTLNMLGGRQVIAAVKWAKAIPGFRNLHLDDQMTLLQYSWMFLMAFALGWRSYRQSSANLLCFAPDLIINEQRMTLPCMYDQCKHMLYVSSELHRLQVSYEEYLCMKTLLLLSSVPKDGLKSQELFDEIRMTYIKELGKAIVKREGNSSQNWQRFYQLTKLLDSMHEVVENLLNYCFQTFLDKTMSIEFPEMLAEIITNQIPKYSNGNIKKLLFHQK
Description: NIH Molecular Libraries Screening Centers Network [MLSCN]
NIH Chemical Genomics Center [NCGC]
The glucocorticoid receptor (GR) Redistribution assay (BioImage) enables the visualization of GR cytoplasmic to nuclear translocation by the use of a GR-GFP fusion. GR is normally cytosolic, however ligands such as dexamethasone, cause nuclear translocation where the protein binds to response elements and interacts with various co-factors to modulate transcription. Because both functional agonists and antagonists can induce nuclear translocation, this assay can detect ligands regardless of their effects on gene expression. GR-GFP expressing U20S cells were used here. Dexamethasone was the positive control for translocation and data normalization. Detection of nuclear translocation was performed in 1536-well plates using the Acumen laser scanning plate cytometer (TTP LabTech). Validation of this assay and a detailed protocol have been described.
NCGC Assay Protocol Summary:
GR-GFP U2OS cells were maintained in DMEM with Glutamax and high glucose, 1% v/v penicillin-streptomycin, and 0.5 mg/mL Geneticin. […] The plates were read by the Acumen Explorer using a 1 x 8 um scan of the whole well area. PI fluorescence triggered the collection of PI and GFP signals. […] Two subpopulations of nuclei were then defined by peak intensity of GFP fluorescence to obtain translocated and untranslocated objects. […]

[6] = target: Glucocorticoid receptor (Homo sapiens) (UniProt P04150); test: GR-EFC Redistribution (AID 451; calls by dose curve; further: potency means the concentration at half of the fitted maximal effect); conditions: CHO-K1 GR-EFC translocation, beta-gal luminescence, 2 h
Procedure, shortened: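 CHO-K1 cells expressing nuclear EA and GR-ED fragments of b-gal; compounds titrated up to 46 uM final, 2 h at 37 C. GR nuclear translocation read as complemented b-gal luminescence after 1 h RT detection.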

[7] = target: Mitogen-activated protein kinase 10 (Mus musculus) (UniProt Q61831); test: JNK3 AlphaScreen Assay (AID 530);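 further: kinase came from lysate of stimulated human HepG2 cells; signal reports phosphorylation of biotinylated GST-cJun 1-79 at Ser73 with 10 µM ATP; series mostly up to about 57 µM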
Procedure, shortened: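 HepG2 lysate (IL-1b/TNFa pre-activated) + biotin-GST-cJun 1-79 + anti-pSer73 cJun; cpd titration, 15 min RT; ATP 10 uM start; Tris pH 7.6, MgCl2, DTT, vanadate; beads in EDTA buffer; AlphaScreen.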

[8] = Cell Viability - BJ (AID 421; calls by dose curve;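 further: potency means the concentration at half of the fitted maximal effect; cells exposed to compound for 40 hours at 37 °C before readout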); conditions: BJ fibroblast viability, qHTS
Procedure, shortened: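 Normal human BJ foreskin fibroblasts, 1500/well in complete medium, treated 40 hr at 37 °C. Cellular ATP by CellTiter-Glo luminescence; normalized to DMSO and 100 uM tamoxifen, AC50 from Hill fit.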

[9] = Cell Viability - Jurkat (AID 426;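 active means dose-dependent loss of cell ATP signal giving a full or clear fitted curve, ranked by lower potency value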; further: potency means the concentration at half of the fitted maximal effect); conditions: qHTS
Procedure, shortened: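 Cytotoxicity was scored as loss of cellular ATP, measured by luciferase-based luminescence, in Jurkat clone E6-1 cells after 40 h compound treatment; tamoxifen and doxorubicin served as positive controls.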

[10] = Cell Viability - Hek293 (AID 427;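 active means compounds whose dose-response curve shows a full or clear partial loss of cell viability, called from curve shape rather than a numeric limit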;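 further: potency means the concentration at half of the fitted maximal effect; cells exposed to compound for 40 hours at 37 °C before reading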); conditions: qHTS
Procedure, shortened: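 HEK293 cells in complete medium were exposed to compound for 40 hr at 37 °C, then cellular ATP was read by CellTiter-Glo luminescence. Data were normalized to DMSO (basal) and 100 uM tamoxifen (100% inhibition), and AC50 came from Hill fits.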

[11] = Cell Viability - HepG2 (AID 433; calls by dose curve;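 further: potency means the concentration at half of the fitted maximal effect; potency for ATP loss meaning cytotoxicity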); conditions: qHTS
Procedure, shortened: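 ATP luminescence (CellTiter-Glo) after 40 h compound exposure, 37 °C, HepG2, 1500 cells/well, complete medium. Normalized: DMSO = basal, 100 uM tamoxifen = 100% inhibition. AC50 via standard Hill equation.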

[12] = Cell Viability - MRC5 (AID 434; calls by dose curve;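 further: potency means the concentration at half of the fitted maximal effect; potency reflects cytotoxicity seen as loss of intracellular ATP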); conditions: MRC5 lung fibroblast viability, qHTS
Procedure, shortened: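 ATP luminescence read-out (CellTiter-Glo, 20 min RT) after 40 hr, 37 °C compound exposure of 1500 MRC5 cells/well. Data normalized to DMSO (basal) and 100 uM tamoxifen (100% inhibition); AC50 from standard Hill equation.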

[13] = Cell Viability - SK-N-SH (AID 435; calls by dose curve; further: potency means the concentration at half of the fitted maximal effect); conditions: SK-N-SH neuroblastoma cell viability qHTS
Procedure, shortened: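 CellTiter-Glo ATP luminescence, 20 min RT read; cells pre-plated 5 hr, compound 40 hr at 37 °C, 1500 cells/well, complete medium. Normalized DMSO = 0, 100 uM tamoxifen = 100% inhibition; Hill-fit AC50.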

[14] = Cell Viability - N2a (AID 540; active means well fitted curve in the direction sought with a large enough effect; an effect the other way counts as inactive or inconclusive; further: nearly all actives have a fitted effect of over 45% in size)
Procedure, shortened: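 In this qHTS cytotoxicity screen, ATP-dependent luciferase luminescence reports viable N2a cells after a 40 hr compound exposure in complete culture medium. Potencies are AC50 values from standard Hill equation fits.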

[15] = Cell Viability - NIH 3T3 (AID 541; active means well fitted curve in the direction sought with a large enough effect; an effect the other way counts as inactive or inconclusive; further: nearly all actives have a fitted effect of over 25% in size)
Procedure, shortened: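 In this cytotoxicity screen, acute toxicity is scored as an ATP drop measured by CellTiter-Glo in NIH 3T3 fibroblasts following a 40 hr, 37 °C incubation with compound.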

[16] = Cell Viability - HUV-EC-C (AID 542; active means well fitted curve in the direction sought with a large enough effect; an effect the other way counts as inactive or inconclusive; further: nearly all actives have a fitted effect of over 35% in size)
Procedure, shortened: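 Concentration-dependent ATP loss in HUV-EC-C cells is the measure. Exposure lasts 40 hr at 37 °C; luminescence follows CellTiter-Glo addition, and Hill fits give AC50.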

[17] = Cell Viability - H-4-II-E (AID 543; active means well fitted curve in the direction sought with a large enough effect; an effect the other way counts as inactive or inconclusive; further: nearly all actives have a fitted effect of over 35% in size)
Procedure, shortened: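 AC50 from Hill-modelled qHTS concentration-response curves. H-4-II-E rat hepatoma cells in complete medium, 40 hr exposure at 37 °C, viability by CellTiter-Glo ATP luminescence.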

[18] = Cell Viability - SH-SY5Y (AID 544; active means well fitted curve in the direction sought with a large enough effect; an effect the other way counts as inactive or inconclusive; further: nearly all actives have a fitted effect of over 55% in size)
Procedure, shortened: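 Quantitative HTS in SH-SY5Y neuroblastoma cells, 40 hr treatment at 37 °C, ATP content by luciferase luminescence; AC50 from Hill fits.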

[19] = Cell Viability - Renal Proximal Tubule (AID 545; active means well fitted curve in the direction sought with a large enough effect; an effect the other way counts as inactive or inconclusive; further: nearly all actives have a fitted effect of over 40% in size)
Procedure, shortened: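 Rat kidney proximal tubule cells, freshly isolated; 1000 cells/well, 5 hr settle, compound 40 hr 37 °C. CellTiter-Glo 20 min RT, luminescence read. AC50 by standard Hill fit.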

[20] = Cell Viability - Mesenchymal (AID 546; active means well fitted curve in the direction sought with a large enough effect; an effect the other way counts as inactive or inconclusive;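 further: cells exposed to compound for 40 hours before reading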)
Procedure, shortened: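 Human renal mesenchymal cells (glomerulus-derived), 1000 cells/well, 5 hr 37 °C pre-incubation; compound 40 hr, 37 °C; CellTiter-Glo, 20 min RT; luminescence; AC50 via Hill equation.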

Measured: Potency

CC(C)C[C@H](NC(=O)[C@@H]1O[C@H]1C(=O)O)C(=O)NCCCCN=C(N)N
inactive: [1] | [2] | [3] | [4] | [5] > 46 µM and > 20.6 µM | [6] > 46 µM | [7]

CCc1cccc2c3c([nH]c12)[C@@](CC)(CC(=O)O)OCC3
inactive: [1] | [2] | [3] | [4] | [7]

C[C@]1(C2CCCC2)Cc2cc(OCC(=O)O)c(Cl)c(Cl)c2C1=O
inactive: [1] | [2] | [3] | [4] | [5] > 46 µM | [6] > 46 µM | [7]

C=C1C[C@]23C[C@@]1(O)CC[C@H]2[C@@]12C=C[C@H](O)[C@@](C)(C(=O)O1)[C@H]2[C@@H]3C(=O)O
inactive: [8] > 92 µM | [9] > 92 µM | [10] > 92 µM | [11] > 92 µM | [12] > 92 µM | [13] > 92 µM | [7] | [14] | [15] | [16] | [17] | [18] | [19] | [20]

COc1ccc(CCC(=O)c2c(O)cc(O[C@@H]3O[C@H](CO)[C@@H](O)[C@H](O)[C@H]3O[C@@H]3O[C@@H](C)[C@H](O)[C@@H](O)[C@H]3O)cc2O)cc1O
inactive: [8] > 92 µM | [9] > 92 µM | [10] > 92 µM | [11] > 92 µM | [12] > 92 µM | [13] > 92 µM | [7] | [14] | [15] | [16] | [17] | [18] | [19] | [20]

CCN1CCN(C(=O)N[C@@H](C(=O)N[C@@H]2C(=O)N3[C@@H]2SC(C)(C)[C@@H]3C(=O)O)c2ccccc2)C(=O)C1=O
inactive: [3] | [4]
